High-throughput results deposited in PubChem BioAssay by Johns Hopkins Ion Channel Center.
KCNQ2 block = blocks the rat KCNQ2 potassium channel | CHO-K1 KCNQ2, FluxOR thallium flux, 20 min; active compounds read low | hit rate 1.1% among 310,000 | B-score at 10 µM | O88943;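 active means fluorescence ratio B-score at most minus 3 library SDs, with starting brightness B-score within 2 library SDs, cut at about -5.5 in these data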
KCNQ2 pot = enhances the rat KCNQ2 potassium channel. O88943. CHO-K1 KCNQ2, FluxOR thallium flux fluorescence; active compounds read high. B-score at 10 µM. hit rate 0.54% among 310,000;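 active means fluorescence ratio B-score at least 3 SD of library B-scores, with initial fluorescence B-score within 3 of them, cut at about 5.3 in these data; same plate scores as AID 2156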;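 further: B-score of peak minus minimum over baseline fluorescence ratio after K+ and Tl+ stimulus; positive B-score means potentiation of KCNQ2 with more thallium influx and brighter signal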
Kir21 confirm = confirmation of mouse Kir2.1 potassium channel inhibitors; shares compounds with KCNQ2 pot; Kir2.1-expressing cells, FluxOR thallium flux fluorescence; active compounds read low; Tl flux remaining, % of negative control (active compounds read low), % at 10 µM; hit rate 41% among 2,300;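 active means Primary-screen hit whose thallium flux fell at least 3 control SD below untreated wells in both duplicates, with normal baseline fluorescence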;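 further: 0% = blank wells without stimulus and 100% = stimulated no-compound controls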
HEK293 ctr = counter-screen for Kir2.1 inhibitors: effect in parental HEK293 cells. AID 2105. hit rate 19% among 2,300. FluxOR signal as % of negative control (100 = no effect), % at 10 µM. FluxOR thallium flux fluorescence; 0% = unstimulated blank wells. shares compounds with KCNQ2 pot;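 active means dye signal at least 3 control SD above or below untreated wells in both duplicates, raw fluorescence within 3, either direction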;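 further: percent is based on the flux ratio of peak minus minimum fluorescence over baseline F0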
CHO-K1 Tl ctr = counter-screen for KCNQ2 potentiators: effect in parental CHO-K1 cells; shares compounds with KCNQ2 pot; FluxOR thallium flux fluorescence; zero = vehicle mean+3SD, 100% = vehicle-minus-blank window; activity increase over 3SD of controls, % at 10 µM; hit rate 43% among 1,200; AID 2282;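 active means signal rise of at least 3 SD above the untreated control mean, in both duplicate wells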;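 further: counter screen of KCNQ2 potentiator hits so any rise reflects channel-independent effects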
KCNQ1 pot spec = human KCNQ1 counter-target activity of KCNQ2 potentiators; shares compounds with KCNQ2 pot; CHO KCNQ1 stable, FluxOR thallium flux fluorescence; beyond 3SD, as % of vehicle-control signal; activation over 3SD threshold, % at 10 µM; hit rate 28% among 1,200; AID 2283;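 active means fluorescence ratio rise of at least 3 SD of vehicle wells above their mean, in both replicate wells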;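 further: 0% = vehicle mean plus 3 SD and 100% = vehicle minus unstimulated blank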
KCNQ2 pot confirm = confirmation of rat KCNQ2 potassium channel potentiators; CHO-KCNQ2 cells, FluxOR thallium flux fluorescence; shares compounds with KCNQ2 pot; hit rate 68% among 1,200; potentiation, less the hit threshold, % at 10 µM; AID 2287;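 active means fluorescence ratio rising 3 SD or more over the vehicle control mean in both replicates, plus primary screen hit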;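 further: peak minus minimum thallium fluorescence divided by baseline after K/Tl stimulus; 0% = vehicle mean plus 3 SD and 100% = vehicle minus unstimulated blank difference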
Kir21 spec = mouse Kir2.1 off-target activity of KCNQ2 potentiators; hit rate 2% among 1,200; HEK293 Kir2.1, FluxOR thallium flux fluorescence; activity over 3SD threshold, % at 10 µM; AID 2345; shares compounds with KCNQ2 pot;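 active means fluorescence ratio rise of at least 3 SD above the vehicle-control mean, seen in both replicates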;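 further: 0% = vehicle mean plus 3 SD and 100% = vehicle minus no-stimulus blank window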
KCNQ2 W236L pot = KCNQ2 potentiators acting on retigabine-insensitive rat KCNQ2 W236L mutant; shares compounds with KCNQ2 pot; CHO KCNQ2-W236L, automated patch clamp current; current increase over 3SD of negative controls (%), active compounds read high, % at 25 µM; hit rate 10% among 940; AID 2558;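 active means current increase at least 3 SD of the untreated controls above them in both duplicate recordings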
* marks the source's active call; other numbers are inactive results. This is a sample that favours compounds with a hit; in the whole collection about 1.6% have one here.

Results for CCOc1ccc(C(=O)CCC(=O)N2CCN(c3ncccn3)CC2)cc1 ?
KCNQ2 block: inactive

How did CCc1cccc2c1Sc1ccccc1CC2N1CCNCC1 (stereo not given) do in these assays?
KCNQ2 block: inactive

What do the screens show for `CC(OC(=O)CCN=C1NS(=O)(=O)c2ccccc21)C(=O)N(C)C1CCCCC1` (stereo not given)?
KCNQ2 block: inactive

How did CC(C)(C)c1ccccc1OCCCCCn1ccnc1 do in these assays?
KCNQ2 block: -6.1*; KCNQ2 pot: -6.1; Kir21 confirm: 39%*; HEK293 ctr: inactive

How did CN(CC(=O)NCCc1ccc(F)cc1)Cc1cccc(Cl)c1 do in these assays?
KCNQ2 block: inactive; Kir21 confirm: 45%*; HEK293 ctr: inactive

Results for O=C(NC(=S)Nc1ccccc1N1CCCC1)c1ccco1 ?
KCNQ2 block: inactive; KCNQ2 pot: 7.5*; Kir21 confirm: inactive; HEK293 ctr: 182%*; CHO-K1 Tl ctr: 69*; KCNQ1 pot spec: -30; KCNQ2 pot confirm: -8; Kir21 spec: -42; KCNQ2 W236L pot: inactive

How did CCOC(=O)c1nnn(-c2nonc2N)c1CSc1ccccc1 do in these assays?
KCNQ2 block: inactive; KCNQ2 pot: 0.21

What do the screens show for `COc1cc(CNCCc2ccccc2F)ccc1OCc1ccc(Cl)nc1`?
KCNQ2 block: inactive; KCNQ2 pot: 0.04

Results for CC(=O)N/C(=C\c1ccccc1)C(=O)OCc1cccc(S(=O)(=O)N(C)C)c1 ?
KCNQ2 block: inactive

Results for CCCN(CCC)C(=S)NC(=O)c1ccc(-c2ccccc2)cc1 ?
KCNQ2 block: inactive; KCNQ2 pot: 14*; Kir21 confirm: inactive; HEK293 ctr: 340%*; CHO-K1 Tl ctr: 26*; KCNQ1 pot spec: 3.5*; KCNQ2 pot confirm: 38*; Kir21 spec: -15; KCNQ2 W236L pot: inactive

Results for COc1ccc(CCC(=O)OCC(=O)Nc2ccc(OC)c(OC)c2)cc1OC ?
KCNQ2 block: inactive; KCNQ2 pot: 0.95

What do the screens show for `COCCNC(=O)CN(Cc1cccs1)C(=O)CCC(=O)Nc1nccs1`?
KCNQ2 block: inactive

Results for Cc1cccc(CS(=O)(=O)c2ncc(Cl)c(C(=O)Nc3c(C)cccc3C)n2)c1 ?
KCNQ2 block: inactive; Kir21 confirm: inactive; HEK293 ctr: inactive

What do the screens show for `O=C(CCCN1CCC(C(=O)c2ccc(F)cc2)CC1)c1ccc(F)cc1`?
KCNQ2 block: inactive

How did COc1cccc(OC)c1C(=O)Nc1ccnn1C do in these assays?
KCNQ2 block: inactive; KCNQ2 pot: 0.61

How did Clc1cccc(NCc2nnc(SCc3ccccc3Cl)o2)c1 do in these assays?
KCNQ2 block: inactive

What do the screens show for `CC(NC(=O)CCNS(=O)(=O)c1cccc2nonc12)c1ccccc1` (stereo not given)?
KCNQ2 block: inactive

Results for CCc1ccc(NC(=O)c2nc(S(=O)(=O)Cc3ccccc3)ncc2Cl)cc1 ?
KCNQ2 block: inactive; KCNQ2 pot: 0.71

Results for COc1ccc(Cc2nnc(SCC(=O)Nc3ccc(N4CCOCC4)cc3)o2)cc1 ?
KCNQ2 block: inactive; KCNQ2 pot: 1.5
